# Most compounds without a hit are left out; they make up all but 3.5% or so of the library.
# FBW7 act = activators of human E3 ligase FBW7; Q969H0; AlphaScreen FBW7–phospho-cyclin E peptide binding, activator screen; normalized activity (activation), % at 26.1 µM; 0.13% of 650,000 active; in the data active = normalized activity above about 1.9%;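 also: purified mutant Fbw7 with reduced substrate affinity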
# GPR151 ag = human GPR151 activation | Q8TDV0 | PathHunter beta-arrestin GPR151 cells, luminescence | activation, % at 11.2 µM | 1% of 650,000 active; in the data active = activation above about 4.9%
# MITF primary = human MITF inhibition, primary screen; O75030; AlphaScreen MITF homodimerization, bead proximity signal; inhibition, % at 2.6 µM; 0.91% of 650,000 active; AID 1259374; in the data active = inhibition above about 50%
# TEAD-YAP inh = TEAD-YAP interaction inhibition | AID 1259422 | HEK-TIYL cells, TEAD-Gal4/YAP UAS-luciferase luminescence | 1.4% of 640,000 active | inhibition, % at 9.12 µM; in the data active = inhibition above about 32%
# GPR151 conf act = confirmation of human GPR151 activators; shares compounds with GPR151 ag; activation, % at 11.2 µM; 6,700 tested, under 10 active; GPR151 PathHunter beta-arrestin cells, luminescence, 90 min; % of EA-reagent control over plate median;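 active = mean percent activation across replicates above the confirmation screen cutoff of 4.91%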
# GPR119 ag = GPR119 activation, counter-screen for GPR151 activators. shares compounds with GPR151 ag. 0.3% of 6,700 active. activation, % at 11.2 µM. AID 1508611. GPR119 PathHunter beta-arrestin cells, luminescence, 90 min; 0 = compound-well median, 100 = enzyme-acceptor control;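 active = mean percent activation in the counterscreen above 29.09%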;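 also: counterscreen on off-target GPR119 to flag nonselective hits from the GPR151 activator screen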
# Target sequence (Q8TDV5 whole entry, looked up): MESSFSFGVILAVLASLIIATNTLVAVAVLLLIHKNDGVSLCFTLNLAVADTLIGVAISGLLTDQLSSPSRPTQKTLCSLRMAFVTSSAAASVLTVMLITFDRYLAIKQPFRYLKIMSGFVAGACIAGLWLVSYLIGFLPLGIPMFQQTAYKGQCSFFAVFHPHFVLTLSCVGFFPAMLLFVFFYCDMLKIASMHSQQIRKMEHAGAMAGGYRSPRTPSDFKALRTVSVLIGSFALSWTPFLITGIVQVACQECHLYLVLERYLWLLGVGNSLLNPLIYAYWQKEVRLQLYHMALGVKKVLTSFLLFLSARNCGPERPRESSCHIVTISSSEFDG
# Numbers stand for hits; n = inactive; x = no result shown; ! = a repeat was not active.
SMILES,FBW7 act,GPR151 ag,MITF primary,TEAD-YAP inh,GPR151 conf act,GPR119 ag
CN(Cc1ccccc1)S(=O)(=O)c1ccc(NS(C)(=O)=O)cc1,n,5.7,n,n,n,n
Cn1c(=O)c2c(nc(Cl)n2CC(=O)NCc2ccccc2)n(C)c1=O,n,6.5,n,n,n,n
COC(=O)COc1cccc2c(=O)n(CC(=O)Nc3ccc4c(c3)OCCO4)ccc12,n,n,n,n,x,x
O=C(C1CCC(CNc2c(N3CCCC3)c(=O)c2=O)CC1)N1CCc2ccccc21 (stereo not drawn),n,5.3,n,n,n,n
O=C(Nc1cccc(C(F)(F)F)c1)c1nn2c(C(F)(F)F)cc(-c3ccc(Br)o3)nc2c1Br,n,17,n,n,n,n
Cc1nnc(SCC(=O)N2c3ccccc3Sc3ccccc32)n1N,n,7.4,n,n,n,n
CC(=O)NC(c1ccc(C)cc1)c1cc(Cl)c2cccnc2c1O (stereo not drawn),n,n,n,n,x,x
O=C(CN1C(=O)COc2ccc(Cl)cc21)Nc1ccc([N+](=O)[O-])cc1,n,7.6,n,n,n,n
CCN(CC)C(=O)CN(c1cccc(OC)c1)S(C)(=O)=O,n,12,n,n,n,n
O=C(c1ccc(-n2nnc3ccccc3c2=O)cc1)N1CCc2ccccc2C1,n,6.0,n,n,n,n
C=CCn1c(SCC(=O)Nc2ccccc2F)nc2sc3c(c2c1=O)CCC(C)C3 (stereo not drawn),n,8.7,n,n,n,n
CC(=NCCCn1cnc2c1c(=O)n(C)c(=O)n2C)N(C)C,n,6.4,n,n,n,n
Ic1ccc(-c2cn3c(n2)sc2ccccc23)cc1,n,n,n,n,x,x
CC(=O)c1ccc(N2C(=O)C3C(C2=O)C2(CO)C=CC3(C)O2)cc1 (stereo not drawn),n,5.5,n,n,n,n
Cc1ccc(Cn2nnc3c(=O)n(Cc4ccc(F)cc4)cnc32)cc1,n,n,n,n,x,x
Cc1cc(/C=N/n2cnnc2)c(C)n1-c1ccc(Cl)cc1Cl,n,5.3,n,n,n,n
O=C(Cc1ccc(Cl)cc1Cl)N1CCN(c2ccc(O)cc2)CC1,n,5.2,n,n,n,n
CCOC(=O)N1CCC(N(CCN(C)C)C(=S)Nc2cc(C)cc(C)c2)CC1,n,7.7,n,n,n,n
CCOc1ccc(C(=O)Nc2ccc3c(c2)CC(=O)N3CC)cc1,n,n,n,n,x,x
NC(=O)C1(Nc2ccccc2)CCCCC1,n,6.8,n,n,n,n
C=CCn1c(SCC(N)=O)nnc1-c1ccc(Br)cc1,n,6.2,n,n,n,n
Cc1cccc(C)c1NC(=O)CSc1nc2ccccc2o1,n,7.6,n,n,n,n
Cc1ccc(N2C(=O)N(CC(=O)Nc3ccccc3OC(F)F)C(=O)C2C)cc1 (stereo not drawn),n,n,n,n,x,x
C=CCn1c(SCC(=O)c2ccccc2)nc2cc(C(=O)NCC3CCCO3)ccc2c1=O (stereo not drawn),n,n,n,n,x,x
CC1=C(C(=O)OCc2ccccc2)C(c2cn(-c3ccccc3)nc2-c2ccc(C)cc2)C(C(=O)OCc2ccccc2)=C(C)N1,n,n,n,n,x,x
SMILES,FBW7 act,GPR151 ag,MITF primary,TEAD-YAP inh,GPR151 conf act,GPR119 ag
CCC/C(=N\NC(=O)CN1CCOCC1)c1ccc(Br)cc1,n,n,n,n,x,x
Cc1ccc2[nH]c3c(c2c1)CCCC3NC(=O)CCl (stereo not drawn),n,7.3,n,88,n,n
COc1ccccc1N(CC(=O)N(C)C)S(C)(=O)=O,n,6.1,n,n,n,n
CCOC(=O)C1=C(N)N(c2ccccc2)C2=C(C(=O)CCC2)C1c1cc(OC)c(OC)c(OC)c1 (stereo not drawn),n,n,n,n,x,x
COc1cc(CN2CCc3nncn3CC2)cc2c1OCO2,n,n,n,n,x,x
Cn1c(=O)c2c(ncn2CC(=O)Nc2ccccc2)n(C)c1=O,n,n,n,n,x,x
Cc1cccc(-n2nc3c(c2NC(=O)COc2ccc(Cl)cc2)CS(=O)(=O)C3)c1C,n,n,n,n,x,x
Cc1nc2ccc(Nc3nccc(-c4cncc(N5CCOCC5)c4)n3)cc2o1,n,n,n,n,x,x
COc1cccc(CNC(=O)c2cc3ccc(-c4ccncc4)cc3n2C)c1,n,7.8,n,n,n,n
CC1CN(C(=O)c2ccccc2C(F)(F)F)CC(C)O1 (stereo not drawn),n,8.0,n,n,n,n
O=C(OCc1cccc([N+](=O)[O-])c1)c1cc(Cl)ccc1O,n,7.2,n,n,n,n
CC1(c2cccc(OCc3ccc(F)cc3)c2)NC(=O)NC1=O (stereo not drawn),n,n,n,n,x,x
CCCc1nc2cc([N+](=O)[O-])ccc2o1,n,n,n,n,x,x
Cc1ccc(NC(=O)Cn2cc(S(=O)(=O)c3ccc(C)cc3)c(=O)c3ccccc32)cc1,n,n,n,n,x,x
O=C(CN(Cc1ccccc1)S(=O)(=O)c1ccc(Br)cc1)Nc1ccccc1Cl,n,6.0,n,n,n,n
CC1(C)CC(=O)N(CC(=O)N2CCCCCC2)c2ccccc2S1,n,n,n,n,x,x
Cc1ccccc1-n1nc2c(c1NC(=O)C(C)Oc1ccccc1)CS(=O)(=O)C2 (stereo not drawn),n,n,n,n,x,x
Cc1ccc(N2C(=O)CSC23C(=O)Nc2ccccc23)cc1Br (stereo not drawn),n,5.0,n,n,n,n
CCOC(=O)c1c(NC(=O)CSc2ccccn2)sc2c1CCCC2,n,6.8,n,n,n,n
Cc1cnc(NCCCN2CCCC2=O)nc1NCCCN1CCCC1=O,n,6.8,n,n,n,n
Cc1ccc(-n2cc(-c3ccccc3)c3c(N4CCN(c5ccc(F)cc5)CC4)ncnc32)cc1,n,n,n,n,x,x
CCOC(=O)c1ccc(Nc2cc(C)nc(NCc3ccccc3)n2)cc1,n,n,n,n,x,x
CCOC(=O)c1sc2nc(SCc3ccccc3Cl)n(Cc3ccco3)c(=O)c2c1C,n,n,n,n,x,x
CCOC(=O)CC(=O)CSc1nc(-c2cccs2)cc(-c2ccc(F)cc2)c1C#N,n,n,n,n,x,x
C/C(=N\NC(=O)Cn1nnc(-c2ccccc2)n1)c1nonc1C,n,16.5,n,n,n,n
SMILES,FBW7 act,GPR151 ag,MITF primary,TEAD-YAP inh,GPR151 conf act,GPR119 ag
CCCNC(=O)C1CCN(C(=O)N2CC(C)Oc3ccc(Cl)cc32)CC1 (stereo not drawn),n,11.0,n,n,n,n
CC(C)n1c(-c2cccs2)nc2c(NCCCN3CCCC3=O)ncnc21,n,n,n,n,x,x
CCCc1cc(C(=O)NCc2cc(NC(=O)Cn3cccn3)cc(C(=O)OC)c2)no1,n,n,n,n,x,x
C/C(CC(=O)Nc1ccc(F)cc1)=N\NC(=O)C(c1ccccc1)c1ccccc1,n,n,n,n,x,x
Cc1cc(=O)oc2c(C)c(OCC(=O)N(C)C)ccc12,n,18.4,n,n,n,n
COc1ccccc1N1CCN(C(c2ccc(N(C)C)cc2)c2nnnn2C(C)C)CC1 (stereo not drawn),n,5.3,n,n,n,n
CCc1cccc(C)c1NC(=S)NN,n,6.2,n,n,n,n

# Bioassay records (PubChem)
